SW480 rereplic: A quantitative high throughput screen for small molecules that induce DNA re-replication in SW480 colon adenocarcinoma cells. SW480 DNA re-replication, Hoechst DNA content imaging, 48 h. Potency, µM (doses to about 46.1 µM), inactives show top-dose re-replication activation, usual class: activators. actives 1.8% (n = 340,000). AID 624297, 2012; note: potency is the fitted concentration of half-maximal effect; % of control where 0% means no effect; nearly all actives have a fitted effect of over 55% in size
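Per well, 250 cells were exposed to pinned compound for 48 hr. Nuclear DNA was visualised with Hoechst (40 min, 37 C) and total object intensity recorded by fluorescence scanning.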
MCF10A rerep: A quantitative high throughput screen for small molecules that induce DNA re-replication in MCF 10a normal breast cells; AID 624296, 2012; Potency, µM (doses to about 46.1 µM), inactives show at the highest dose activity, positive = re-replication, most hits filed as activators; actives 2.9% (n = 350,000); MCF 10A DNA re-replication, Hoechst nuclear intensity, 48 h; note: potency is the fitted concentration of half-maximal effect; % of control where 0% means no effect; nearly all actives have a fitted effect of over 50% in size
KB-3-1 cytotox: qHTS assay for MDR1-selective chemotherapeutics: Primary screen using the parental adenocarcinoma cell KB-3-1; Potency, µM (titrated, usually from 46.1 µM), most hits filed as cytotoxic; AID 1347075, 2019; KB-3-1 viability, CellTiter-Glo ATP luminescence, 72 h; actives 1.4% (n = 400,000); note: potency is the fitted concentration of half-maximal effect; % is set by controls: 0 for no effect and ±100 for the full control effect; nearly all actives have a fitted effect of over 60% in size
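Viability of parental KB-3-1 cells, measured by CellTiter-Glo luminescence, followed a 72 h incubation at 37 °C with pinned compounds in phenol-red-free DMEM containing 10% FBS.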
Giardia killer: Small Molecules that selectively kill Giardia lamblia: qHTS. Giardia lamblia trophozoite viability. activity change, % at 7.66 µM, hits read low. actives 0.15% (n = 340,000). AID 540267, 2011; in the data active = activity change below about -80%; inconclusive = between about -30% and that limit;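 note: parasites exposed to compound for two days anaerobically before the ATP read; % is set by controls: 0 for no effect and ±100 for the full control effect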
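Luminescence from cellular ATP indicates surviving trophozoites (100 cells/well) following 48 hrs anaerobic compound treatment at 37 deg C; signal develops 15-30 min at room temperature.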
KB-V1 cytotox: qHTS assay for MDR1-selective chemotherapeutics: Primary screen using the drug-selected MDR subline cells KB-V1; KB-V1 MDR cells viability, CellTiter-Glo, 72 h; Potency, µM (series often up to 46.1 µM), hits mostly cytotoxic; actives 3.4% (n = 400,000); AID 1347076, 2019; note: potency is the fitted concentration of half-maximal effect; % is set by controls: 0 for no effect and ±100 for the full control effect; nearly all actives have a fitted effect of over 60% in size
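In this primary screen, KB-V1 cells overexpressing P-gp are incubated with library compounds (lowest to highest concentration) for 72 h at 37 degrees C before a luminescent ATP viability read.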
S-ASM inh: Inhibitors of Secretory Acid Sphingomyelinase (S-ASM): qHTS. Sphingomyelin phosphodiesterase (Homo sapiens), P17405. actives 0.006% (n = 340,000). AID 504937, 2011. Potency, µM (top dose mostly 57.5 µM), inactives show top-dose activity change, negative = inhibition, most hits filed as inhibitors. placental ASM, HMU-PC fluorogenic substrate, 60 min; note: potency is the fitted concentration of half-maximal effect
Target sequence (P17405 47-631 limits assumed): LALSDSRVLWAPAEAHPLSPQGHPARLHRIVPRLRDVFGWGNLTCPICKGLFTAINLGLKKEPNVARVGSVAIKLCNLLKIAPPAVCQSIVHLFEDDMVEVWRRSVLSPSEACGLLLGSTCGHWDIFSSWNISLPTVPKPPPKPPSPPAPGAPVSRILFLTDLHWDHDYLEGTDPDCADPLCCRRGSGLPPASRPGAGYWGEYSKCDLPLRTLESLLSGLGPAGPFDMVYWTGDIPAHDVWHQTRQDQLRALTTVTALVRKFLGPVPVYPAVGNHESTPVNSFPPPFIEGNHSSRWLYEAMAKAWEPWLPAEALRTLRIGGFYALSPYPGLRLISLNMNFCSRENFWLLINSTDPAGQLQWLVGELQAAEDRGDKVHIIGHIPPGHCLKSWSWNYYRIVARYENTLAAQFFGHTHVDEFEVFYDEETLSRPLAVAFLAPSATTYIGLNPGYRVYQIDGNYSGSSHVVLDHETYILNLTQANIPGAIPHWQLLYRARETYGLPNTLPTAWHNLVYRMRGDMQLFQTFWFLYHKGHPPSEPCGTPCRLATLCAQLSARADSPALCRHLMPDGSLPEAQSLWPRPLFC
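Fluorogenic HMU-PC substrate (9 uM final) is turned over by placental ASM in 60 min at 37 C after a 10 min compound preincubation. Reaction ended by alkaline stop (pH 10), with fluorescence read at 386/447 nm.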
* = called active by the depositor; ! = a repeat was not active. A selection: hits, their analogues and other compounds. The true share with any hit is near 6.9%. Unless noted, calls come from the whole dose curve; as a rule, active = well fitted curve in the direction sought with a large enough effect; inconclusive = small, poorly fitted or top-dose-only effect, or another doubt; inactive = no such curve, though single readings can be large; an effect the other way counts as inactive or inconclusive.

Screening CC(=O)N(CCS(=O)(=O)c1ccc(Cl)cc1)Cc1cccs1 returned SW480 rereplic -10%, MCF10A rerep -1%, KB-3-1 cytotox inactive, Giardia killer -13, KB-V1 cytotox inactive and S-ASM inh -2%.
Cc1ccc2c(=O)c(C(=O)c3cccc(Cl)c3)cn(CC(=O)Nc3ccccc3C(F)(F)F)c2n1 was read as KB-3-1 cytotox inactive and KB-V1 cytotox inactive.
Cc1cccc2nc(CSc3nc4ccccc4o3)cn12 was read as SW480 rereplic 4%, MCF10A rerep 23%, KB-3-1 cytotox inconclusive, Giardia killer 0, KB-V1 cytotox 16µM* and S-ASM inh 1%.
`Cc1cc(C)nc(N2CCCC(C(=O)NC(C)CCc3ccco3)C2)n1` (configuration not stated) gave SW480 rereplic 0%, MCF10A rerep 5%, KB-3-1 cytotox inactive, Giardia killer -2, KB-V1 cytotox 10µM* and S-ASM inh 0%.
Screening Cc1cccc(C)c1N(CC(=O)N1CCN(c2ccccc2F)CC1)S(C)(=O)=O returned SW480 rereplic -7%, MCF10A rerep 0.65µM*, KB-3-1 cytotox inactive, Giardia killer 0, KB-V1 cytotox inactive and S-ASM inh -1%.
Screening CCN(CC)c1ccc(N=Cc2c(C)[nH]c3ccccc23)cc1 returned SW480 rereplic 8.2µM*, MCF10A rerep 18%, KB-3-1 cytotox inactive, Giardia killer 7, KB-V1 cytotox inactive and S-ASM inh 14%.
Cn1cc(CN2CCC(C(O)c3cccs3)CC2)c(-c2cccc(Cl)c2)n1 (configuration not stated) was read as SW480 rereplic -11%, MCF10A rerep 5%, KB-3-1 cytotox inactive, Giardia killer inconclusive, KB-V1 cytotox inactive and S-ASM inh 1%.
For COc1cc(-c2noc(C)c2-c2ccc3[nH]ccc3c2)cc(OC)c1OC the results were SW480 rereplic 2.6µM*, MCF10A rerep inconclusive, KB-3-1 cytotox 1.8µM*, Giardia killer -2, KB-V1 cytotox 1.8µM*! and S-ASM inh -26%.
For CCOC(=O)c1cnc(Nc2nc3ccccc3o2)nc1CSC(=S)N(CC)CC the results were SW480 rereplic inconclusive, MCF10A rerep inconclusive, KB-3-1 cytotox 1.3µM*, Giardia killer inconclusive, KB-V1 cytotox inconclusive and S-ASM inh -1%.
`CC#CC#Cc1cccc(=O)o1` gave SW480 rereplic 24%, MCF10A rerep 18µM*, KB-3-1 cytotox inactive, Giardia killer 20, KB-V1 cytotox inconclusive and S-ASM inh 0%.
Screening CCOC(=O)c1c(C)n(-c2ccccc2)c2ccc(OC(=O)COc3ccc(Cl)cc3)cc12 returned KB-3-1 cytotox inactive and KB-V1 cytotox inactive.
For COc1ccc2cc3cc(C(=O)Nc4cc(OC)c(OC)c(OC)c4)oc3nc2c1 the results were SW480 rereplic 2%, MCF10A rerep 20%, KB-3-1 cytotox inactive, Giardia killer 2, KB-V1 cytotox inactive and S-ASM inh -1%.
CC(C)C(=O)Nc1ccc(C(=O)c2ccccc2)cc1 was read as SW480 rereplic -7%, MCF10A rerep 2%, KB-3-1 cytotox inactive, Giardia killer -9, KB-V1 cytotox 13µM* and S-ASM inh 3%.
For COc1ccc([N+](=O)[O-])cc1NC(=O)C(C)c1ccccc1 (configuration not stated) the results were SW480 rereplic 3%, MCF10A rerep inconclusive, KB-3-1 cytotox inactive, Giardia killer -18, KB-V1 cytotox inactive and S-ASM inh 4%.
For CCCCCCCCCC[n+]1ccc(/C=C/c2c[nH]c3ccccc23)c2ccccc21 the results were KB-3-1 cytotox 8.2µM* and KB-V1 cytotox inconclusive.
For CC(C)(C)c1ccc(/C=C(\c2nc3ccccc3[nH]2)S(=O)(=O)c2ccccc2)cc1 the results were SW480 rereplic 8.2µM*, MCF10A rerep 5.2µM*, KB-3-1 cytotox inconclusive, Giardia killer 4, KB-V1 cytotox inconclusive and S-ASM inh 0%.
Screening NC(=O)c1sc2nc(N3CCOCC3)c3c(c2c1N)CCCC3 returned SW480 rereplic -3%, MCF10A rerep inconclusive, KB-3-1 cytotox inactive, Giardia killer 2, KB-V1 cytotox inconclusive and S-ASM inh inactive.
For Cc1ccc2nc(SCC(=O)Nc3cc(C(F)(F)F)ccc3N3CCOCC3)[nH]c2c1 the results were SW480 rereplic 5.2µM*, MCF10A rerep 0.58µM*, KB-3-1 cytotox 0.82µM*, Giardia killer -3, KB-V1 cytotox inconclusive and S-ASM inh -3%.
`CCCCNC(=O)/C(=C\c1ccc([N+](=O)[O-])o1)NC(=O)c1ccccc1` gave SW480 rereplic inconclusive, MCF10A rerep -4%, KB-3-1 cytotox inactive, Giardia killer -101*, KB-V1 cytotox inconclusive and S-ASM inh -2%.
Screening CCOc1ccccc1NC(=O)CCSc1nc2n[nH]c(C)c2c(=N)n1-c1ccccc1Cl returned SW480 rereplic inconclusive, MCF10A rerep 13µM*, KB-3-1 cytotox inactive, Giardia killer 21, KB-V1 cytotox inconclusive and S-ASM inh -6%.
Cc1cc(C)cc(NC(=O)c2ccc(CN3CCc4ccccc4C3)cc2)c1 was read as SW480 rereplic -2%, MCF10A rerep 21µM*, KB-3-1 cytotox inconclusive, Giardia killer -7, KB-V1 cytotox inconclusive and S-ASM inh 4%.
For Cc1nn(S(=O)(=O)c2ccc(Br)cc2)c(C)c1S(=O)(=O)N1CCCCCC1 the results were KB-3-1 cytotox inactive and KB-V1 cytotox inactive.
For Cc1cc(N2CCCC(C(=O)Nc3cccc(Cl)c3)C2)n2ncnc2n1 (configuration not stated) the results were SW480 rereplic -1%, MCF10A rerep 1%, KB-3-1 cytotox inactive, Giardia killer 5, KB-V1 cytotox inconclusive and S-ASM inh -2%.
O=C(NCCC1=CCCCC1)c1cc(COc2c(F)cccc2F)on1 was read as SW480 rereplic -25%, MCF10A rerep -1%, KB-3-1 cytotox inactive, Giardia killer 12, KB-V1 cytotox inactive and S-ASM inh 2%.

Screening results (PubChem)
